Experiment [1] can be described thus: anti-His antibody binders, primary screen, artefact control for SMM control protein annotation, biochemical, small-molecule microarray, 635 nm fluorescence (AID 1128).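 Further: score merges feature fluorescence with signal-to-noise for each printed compound spot.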 To be noted: anti-His Alexa647 antibody binding, higher = more signal.
The subject of experiment [2] is Human papillomavirus type 1a E7 protein (residues 1-88). Nature of the experiment: HPV1a E7 small-molecule binders, primary screen, biochemical, small-molecule microarray, residues 1-88, 635 nm (AID 1129). The settings on record: small-molecule microarray binding, fluorescence 635 nm; higher = more signal.
The target of experiment [3] is Focal adhesion kinase 1 (Homo sapiens) (UniProt Q05397). Nature of the experiment: small-molecule microarray binders of FAK, primary screen, biochemical, 635/667 nm fluorescence, BSA, DTT (AID 1130).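 Further: composite of spot emission at 667 nm and signal to noise over triplicate slides.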 The settings on record: PTK2 binding, 635 nm fluorescence, higher = more signal.
Sequence of Focal adhesion kinase 1 (Homo sapiens) (Q05397 whole entry, looked up): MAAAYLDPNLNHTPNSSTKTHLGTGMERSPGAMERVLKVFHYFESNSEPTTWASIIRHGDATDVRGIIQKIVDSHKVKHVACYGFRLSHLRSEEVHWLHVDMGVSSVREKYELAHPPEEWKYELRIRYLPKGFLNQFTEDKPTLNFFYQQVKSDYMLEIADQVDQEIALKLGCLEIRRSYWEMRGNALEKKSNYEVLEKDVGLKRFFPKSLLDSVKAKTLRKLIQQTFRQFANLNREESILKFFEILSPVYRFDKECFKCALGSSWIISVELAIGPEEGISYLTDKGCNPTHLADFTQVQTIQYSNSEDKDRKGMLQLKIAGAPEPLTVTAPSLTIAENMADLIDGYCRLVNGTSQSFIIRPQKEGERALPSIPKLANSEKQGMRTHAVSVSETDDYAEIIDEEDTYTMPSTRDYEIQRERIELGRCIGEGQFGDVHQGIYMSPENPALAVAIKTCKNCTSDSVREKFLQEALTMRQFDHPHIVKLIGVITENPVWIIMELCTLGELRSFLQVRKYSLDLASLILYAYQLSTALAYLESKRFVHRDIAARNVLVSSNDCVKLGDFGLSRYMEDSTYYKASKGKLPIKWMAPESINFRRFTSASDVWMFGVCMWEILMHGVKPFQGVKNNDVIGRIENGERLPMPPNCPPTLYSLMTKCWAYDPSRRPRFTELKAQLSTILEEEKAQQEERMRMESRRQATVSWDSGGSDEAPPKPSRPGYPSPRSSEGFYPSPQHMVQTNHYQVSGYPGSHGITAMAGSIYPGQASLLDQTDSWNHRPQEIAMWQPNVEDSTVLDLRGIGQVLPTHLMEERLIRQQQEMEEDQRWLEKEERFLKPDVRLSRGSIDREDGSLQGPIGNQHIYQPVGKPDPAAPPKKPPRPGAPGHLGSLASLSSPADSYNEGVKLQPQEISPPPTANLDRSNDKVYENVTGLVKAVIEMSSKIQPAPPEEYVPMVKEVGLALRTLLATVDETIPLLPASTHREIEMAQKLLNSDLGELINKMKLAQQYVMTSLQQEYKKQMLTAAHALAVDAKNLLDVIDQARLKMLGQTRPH
Experiment [4] has as its system Fibrinogen (Alexa647-labelled). Nature of the experiment: fibrinogen binders on compound microarrays, profiling panel, artefact control for SMM control-protein annotation, biochemical, small-molecule microarray, 635/667 nm fluorescence (AID 1131).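 Further: z-score merges 667 nm fluorescence with per-spot signal-to-noise over triplicate slides.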 To be noted: fibrinogen-A647 binding fluorescence, higher = more signal.
For experiment [5], the target named is Follistatin (Homo sapiens) (UniProt P19883). Nature of the experiment: follistatin binders on small-molecule microarrays, primary screen, biochemical, small-molecule microarray, 635/667 nm fluorescence (AID 1132). To be noted: FST binding, 635 nm fluorescence, higher = more signal.
Sequence of Follistatin (Homo sapiens) (P19883 whole entry, looked up): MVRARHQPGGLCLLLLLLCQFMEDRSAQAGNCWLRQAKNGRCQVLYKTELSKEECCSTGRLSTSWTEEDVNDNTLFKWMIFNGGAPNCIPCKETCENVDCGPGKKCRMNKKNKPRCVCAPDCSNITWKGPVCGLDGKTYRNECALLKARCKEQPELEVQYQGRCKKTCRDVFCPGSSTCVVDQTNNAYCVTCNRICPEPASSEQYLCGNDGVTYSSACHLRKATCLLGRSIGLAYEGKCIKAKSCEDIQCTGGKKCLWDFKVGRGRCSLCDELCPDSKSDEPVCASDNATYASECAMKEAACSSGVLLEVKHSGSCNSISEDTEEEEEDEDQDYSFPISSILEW
For experiment [6], the target named is Fibroblast growth factor 2 (Homo sapiens) (UniProt P09038). Nature of the experiment: FGF2 binders on small-molecule microarrays, primary screen, biochemical, small-molecule microarray, 635/667 nm fluorescence (AID 1133). The settings on record: small-molecule microarray binding, FGF2, fluorescence 635/667; higher = more signal.
Sequence of Fibroblast growth factor 2 (Homo sapiens) (P09038 whole entry, looked up): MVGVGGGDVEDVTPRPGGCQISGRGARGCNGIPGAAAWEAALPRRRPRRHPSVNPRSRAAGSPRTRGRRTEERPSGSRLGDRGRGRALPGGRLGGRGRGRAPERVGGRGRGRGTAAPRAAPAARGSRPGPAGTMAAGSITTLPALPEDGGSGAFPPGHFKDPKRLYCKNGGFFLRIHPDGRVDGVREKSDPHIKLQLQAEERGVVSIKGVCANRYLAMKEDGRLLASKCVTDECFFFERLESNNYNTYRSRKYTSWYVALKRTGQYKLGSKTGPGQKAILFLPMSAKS
The nature of experiment [7]: mitochondrial membrane potential change in A549 cells, profiling panel, cell-based, JC-1 fluorescence, basal, 24 h, 100 nL (AID 1138).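 Further: A549 lung adenocarcinoma cells under basal conditions with no added stimulus; test concentration not given here.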 The settings on record: higher = more signal.
The next experiment concerns Lefty1. Nature of the experiment: Lefty1 binders on small-molecule microarrays, primary screen, biochemical, small-molecule microarray, 635/667 nm fluorescence (AID 1139). To be noted: small-molecule microarray binding, fluorescence 635/667; higher = more signal.
Experiment [8] relates to wheat germ agglutinin (Triticum aestivum), Alexa647-labelled. Nature of the experiment: wheat germ agglutinin binders on compound microarrays, profiling panel, artefact control for SMM control-protein annotation, biochemical, small-molecule microarray, 635/667 nm fluorescence (AID 1140).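 Further: score merges 667 nm feature emission with signal to noise over triplicate slides.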 To be noted: WGA-A647 binding, 635 nm fluorescence, higher = more signal.
In experiment [9] the target is Luciferin 4-monooxygenase (Photinus pyralis) (UniProt P08659). Nature of the experiment: firefly luciferase enzyme inhibitors, primary screen, biochemical, luminescence, purified enzyme, 2006 set (AID 1141).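 Further: cell-free assay with purified firefly luciferase at 100 ng per well in PBS; test concentration not given here.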 The settings on record: SteadyGlo luminescence, 30 min, higher = more signal, called active from +8 up or from −8 down.
Sequence of Luciferin 4-monooxygenase (Photinus pyralis) (P08659 whole entry, looked up): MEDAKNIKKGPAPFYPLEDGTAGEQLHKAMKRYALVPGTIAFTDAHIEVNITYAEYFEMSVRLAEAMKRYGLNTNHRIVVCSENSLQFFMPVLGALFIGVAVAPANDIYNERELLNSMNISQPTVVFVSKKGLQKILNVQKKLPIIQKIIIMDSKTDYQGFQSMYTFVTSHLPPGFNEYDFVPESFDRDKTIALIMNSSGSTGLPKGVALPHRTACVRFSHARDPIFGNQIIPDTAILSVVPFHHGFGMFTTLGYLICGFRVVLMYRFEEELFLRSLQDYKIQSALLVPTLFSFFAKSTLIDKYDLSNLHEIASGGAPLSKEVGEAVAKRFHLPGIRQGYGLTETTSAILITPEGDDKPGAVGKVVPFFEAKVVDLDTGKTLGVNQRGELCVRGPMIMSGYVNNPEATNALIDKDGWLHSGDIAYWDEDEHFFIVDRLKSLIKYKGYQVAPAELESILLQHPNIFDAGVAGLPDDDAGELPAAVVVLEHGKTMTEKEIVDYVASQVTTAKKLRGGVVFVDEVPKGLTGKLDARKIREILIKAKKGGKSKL
Experiment [10] relates to Wnt5a (protein binding on small-molecule microarray). Nature of the experiment: Wnt5a binders on small-molecule microarray, primary screen, biophysical, 635/667 nm fluorescence (AID 1142).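 Further: fluorescence read at 667 nm with signal to noise per printed feature.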 To be noted: 635 nm fluorescence, higher = more signal.
Experiment [11] can be described thus: cell viability in Huh7 cells, primary screen, cytotoxicity control for HCV replication inhibitor project, CellTiter-Glo luminescence, basal, 48 h (AID 1143).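 Further: Huh7 hepatoma cells carrying a hepatitis C replication reporter with no stimulus; test concentration not given here.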 The settings on record: Huh7 HCV replicon, higher = more signal, called active from +8 up or from −8 down.
Experiment [12] in a line: P. aeruginosa biofilm formation inhibitors, primary screen, PAO1 strain, BacTiter-Glo luminescence, LB-PBS (AID 1144). To be noted: 12 h, higher = more signal.
Experiment [13] in a line: CREB reporter modulators without forskolin, primary screen, cell-based, PC12, CRE-LacZ reporter, unstimulated (AID 1145). The settings on record: no forskolin, luminescence, 4.5 h, higher = more signal, called active from +8 up or from −8 down.
The nature of experiment [14]: CREB reporter modulators under forskolin, primary screen, cell-based, PC12, CRE-LacZ reporter, forskolin-stimulated (AID 1146).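 Further: PC12 cells with 6xCRE LacZ reporter stimulated by forskolin 10 µM; beta-galactosidase reporter signal reflecting CREB driven transcription.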 The settings on record: luminescence, 4.5 h, higher = more signal, called active from +8 up or from −8 down.
The target of experiment [15] is Streptavidin (Streptomyces avidinii) (UniProt P22629). Nature of the experiment: streptavidin binders on small-molecule microarray, primary screen, artefact control for SMM compound annotation, biophysical, 635/667 nm fluorescence (AID 1147).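 Further: signal reflects streptavidin binding to arrayed compounds as a control protein.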 To be noted: streptavidin binding, higher = more signal.
Sequence of Streptavidin (Streptomyces avidinii) (P22629 whole entry, looked up): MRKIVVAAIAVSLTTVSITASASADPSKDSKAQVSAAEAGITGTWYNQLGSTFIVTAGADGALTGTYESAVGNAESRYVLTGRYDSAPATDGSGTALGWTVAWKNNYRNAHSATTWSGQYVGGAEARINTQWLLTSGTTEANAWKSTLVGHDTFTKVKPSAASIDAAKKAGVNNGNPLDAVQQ
Experiment [16] in a line: small-molecule binders of probe aInhba, primary screen, biochemical, small-molecule microarray, 635/667 nm fluorescence (AID 1148).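 Further: score merges 667nm spot fluorescence with signal-to-noise for antibody binding to printed compounds.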 To be noted: higher = more signal.
Experiment [17] has as its target Torsin-1A (Homo sapiens) (UniProt O14656). Nature of the experiment: torsin A binders from cell lysate, primary screen, small-molecule microarray, wild-type, 635/667 nm (AID 1149). To be noted: COS7 hTOR1A-WT lysate, 635 nm fluorescence, higher = more signal.
The target is the same in experiment [18]. Nature of the experiment: small-molecule binders of mutant TOR1A in lysate, primary screen, cell lysate, small-molecule microarray, COS7 lysate, 635/667 nm fluorescence (AID 1150).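 Further: score pools 667 nm emission and signal to noise measuring lysate protein binding.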 The settings on record: COS7 hTOR1A mutant lysate, 635 nm fluorescence, higher = more signal.
In experiment [19] the test system is Sonic hedgehog protein (Shh). Nature of the experiment: small-molecule binders of Shh protein, primary screen, biochemical, small-molecule microarray, 635/667 nm fluorescence (AID 1151).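 Further: Shh protein binding to compounds spotted on small-molecule microarray slides; score combines spot fluorescence intensity with signal-to-noise across triplicate slides.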 To be noted: small-molecule microarray binding, 635 nm fluorescence; higher = more signal.

Active and inactive are the calls of the source. Unless noted, how the calls were made is not given here.

Sequence of Torsin-1A (Homo sapiens) (O14656 whole entry, looked up): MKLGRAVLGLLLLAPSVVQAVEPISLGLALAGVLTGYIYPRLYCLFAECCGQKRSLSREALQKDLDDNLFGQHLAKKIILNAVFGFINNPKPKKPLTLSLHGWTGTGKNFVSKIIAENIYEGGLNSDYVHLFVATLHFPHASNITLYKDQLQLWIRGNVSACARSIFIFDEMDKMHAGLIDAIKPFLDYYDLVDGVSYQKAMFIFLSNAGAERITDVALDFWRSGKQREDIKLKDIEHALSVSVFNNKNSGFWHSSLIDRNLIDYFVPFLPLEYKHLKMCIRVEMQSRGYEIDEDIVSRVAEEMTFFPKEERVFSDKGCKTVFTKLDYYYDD

As for `C=C(CCCC)/C(=C/C[C@@H](OC(=O)c1ccncc1)c1ccccc1OCCO)c1cc(C(=O)OC)ccc1OC`, the composite z-score came out at 2.82 in experiment [1]; 1.22 in experiment [2]; 1.38 in [3]; 0.979 in [4]; 0.549 in [5]; 0.213 in [6]. In addition, the composite z-score with Lefty1 is 0.444; in experiment [8], 1; in experiment [10], 0.106; in experiment [15] it was -0.36; in experiment [16], -0.0047; with Torsin-1A (Homo sapiens) [17], 0.622. Moreover, the composite z-score came out at 1.1 with Torsin-1A (Homo sapiens) [18] and 1.4 in experiment [19]. Moreover, the z-score in experiment [7] is 3.24; in experiment [9], -1.76 (inactive); in [11] it was -2.02 (inactive); in [12], 0.0648 (inactive); in experiment [13], 15.6 (active); in [14], 0.383 (inactive).
In the case of `C=CC[C@@]1(C(=O)NCC(O)CO)N=C(c2ccc(OCCCO)cc2)O[C@@H]1c1ccccc1` (stereo not given in full), the composite z-score in experiment [1] is 1.98; in [2] it was 0.932; in [3] it was 0.307; in experiment [4], 0.543; in [5], 1.44; in experiment [6], 1.02. In addition, the composite z-score in the experiment on Lefty1 stood at 0.0457; in experiment [8], 1.27; in experiment [10], 1.19; in [15], 0.145; in experiment [16] it was 0.524; with Torsin-1A (Homo sapiens) [17], 0.373. For the same compound, the composite z-score in the experiment with Torsin-1A (Homo sapiens) [18] was 2.47; in experiment [19] it was -0.702. Moreover, the z-score in experiment [7] is 1.01; in [9], -1.31 (inactive); in experiment [11], -0.834 (inactive); in [12], 0.627 (inactive); in experiment [13], 0.685 (inactive); in [14], -0.458 (inactive).
As for `OCCCC1=CC(c2cccs2)N(Cc2cccc(OC(F)(F)F)c2)CC1` (stereo not given), the composite z-score in [1] is 0.357; in experiment [2] it was -0.138; in experiment [3] it was 0.316; in experiment [4], -1.42; in [5] it was -0.17; in [6], -0.546. In addition, the composite z-score in the experiment with Lefty1 was 0.226; in experiment [8], 0.771; in experiment [10], -0.335; in experiment [15] it was -0.889; in experiment [16], -0.179; with Torsin-1A (Homo sapiens) [17], 0.331. The composite z-score with Torsin-1A (Homo sapiens) [18] was -0.632; in experiment [19], 0.243. For the same compound, the z-score is 0.593 in experiment [7]; -0.605 (inactive) in [9]; -1.06 (inactive) in experiment [11]; 0.839 (inactive) in [12]; 0.593 (inactive) in [13]; -0.368 (inactive) in experiment [14].
In the case of `C=C[C@H](C)[C@H](OC(=O)Nc1ccc(SC)cc1)c1ccc(O)c2ccccc12`, the composite z-score in experiment [1] is 0.499; in [2], -0.526; in experiment [3], 0.209; in experiment [4], -1.35; in experiment [5] it was 1.08; in experiment [6], 0.162. The composite z-score in the experiment with Lefty1 is 0.192; in experiment [8], -0.341; in experiment [10], 0.081; in [15], -0.635; in experiment [16] it was -0.154; in the experiment with Torsin-1A (Homo sapiens) [17] it was -0.252. Further, the results for the composite z-score (with Torsin-1A (Homo sapiens) [18]; in experiment [19]) were -0.0104 and 0.73, respectively. Further, the z-score in [7] is -1.51; in experiment [9], -2.89 (inactive); in [11], -4.25 (inactive); in experiment [12], -0.0275 (inactive); in [13] it was 0.0172 (inactive); in experiment [14], 4.5 (inactive).
As to `CC(C)CNC(=O)[C@@]1(C)c2ccccc2C(=O)N(Cc2ccccc2)[C@H]1c1ccc(CO)cc1`, the composite z-score in experiment [1] is -0.97; in experiment [2], -0.955; in experiment [3], -0.846; in experiment [4], -1.84; in experiment [5] it was -0.976; in experiment [6], -1.27. Also, the composite z-score with Lefty1 was -2.25; in experiment [8] it was -1.4; in experiment [10], -0.368; in [15], -1.18; in experiment [16], -0.331; with Torsin-1A (Homo sapiens) [17], -1.5. For the same compound, the figures for the composite z-score (with Torsin-1A (Homo sapiens) [18]; in [19]) were -0.742 and -1.02, respectively. In addition, the z-score was -0.504 in [7]; 0.182 (inactive) in experiment [9]; 0.0572 (inactive) in experiment [11]; 0.789 (inactive) in [12]; 0.531 (inactive) in [13]; 0.172 (inactive) in [14].

These data come from PubChem BioAssay.
